# PubChem BioAssay
# Assay: COS7 lysate on small-molecule microarray, probe aHis, 635 nm (AID 1123);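 further: z-score combines 667nm fluorescence intensity with signal-to-noise per printed compound spot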
# Conditions: COS7 cell lysate, fluorescence, higher = more signal
row,SMILES,composite z-score
1,C=CC[C@@]12N=C(c3ccc(OCCCO)cc3)O[C@@H]1c1ccccc1N(CCS(=O)(=O)c1ccccc1)C2=O,1.78
2,CC(C)N1CC=CC23O[C@@H]4C=CCCOC(=O)C4[C@H]2C(=O)N(CCO)[C@@H]3C1=O (stereo partly drawn),-0.548
3,CCOC(=O)C[C@H]1[C@H](OC(=O)c2ccc(-c3ccccc3)cc2)[C@@H](NC(=O)C2CCCCC2)c2cc(OCCCO)ccc2N1C(=O)c1ccccc1,0.92
4,C=CCN1Cc2ccccc2C[C@@]2(N=C(c3ccc(OCCCO)cc3)O[C@H]2c2ccccc2)C1=O,3.06
5,O=C1O[C@H](c2ccccc2)[C@H](c2ccccc2)N2[C@H]1[C@@H](C(=O)O)[C@]1(C(=O)Nc3ccccc31)[C@H]2c1ccc(O)cc1,0.969
6,CN(C)CCCNC(=O)[C@@]1(C)c2ccccc2C(=O)N(Cc2cc(C(F)(F)F)cc(C(F)(F)F)c2)[C@H]1c1ccc(CO)cc1,0.155
7,CCOC(=O)C[C@H]1[C@H](OC(=O)c2ccc(C(=O)c3ccccc3)cc2)[C@@H](NC(=O)c2ccc3ccccc3c2)c2cc(OCCCO)ccc2N1C(=O)c1ccccc1,1.26
8,Cc1c(NC(=O)/C(C#N)=C/C=C/c2ccccc2[N+](=O)[O-])c(=O)n(-c2ccccc2)n1C,1.11
9,C=CC[C@]12N=C(c3ccc(OCCCO)cc3)O[C@H]1c1ccccc1N(C)C2=O,2.73
10,CC(C)CCC[C@@H](C)[C@H]1CC[C@@]2(C)C3=C(CC[C@]12C)[C@@]1(C)CC[C@H](OC(=O)c2ccc(Br)cc2)C(C)(C)C1CC3 (stereo partly drawn),-0.28
11,Cc1ccc(F)cc1S(=O)(=O)N[C@@H]1CCN(Cc2ccc(Oc3ccccc3)cc2)C1,-0.13
12,COC(=O)[C@H](Cc1ccccc1)N1CC(/C=C/C2CC2)=C[C@@H]1[C@@H](O)Cc1ccccc1,0.992
13,CCN(CC)c1ccc(N2CC=CC34O[C@@H]5/C=C\CCC(C)OC(=O)C5[C@H]3C(=O)N(CCO)[C@@H]4C2=O)cc1 (stereo partly drawn),1.87
14,Cc1ccc(S[C@]2(C(=O)NC3CC3)CC(=O)N(Cc3ccccc3Cl)[C@@H]2c2ccc(CO)cc2I)cc1,2.52
15,C[C@]1(C(=O)NCCN2CCOCC2)c2ccccc2C(=O)N(Cc2ccc(OC(F)(F)F)cc2)[C@H]1c1ccc(CO)cc1,2.43
16,C[C@H]1C2=C3C(CC[C@H]4C(OCc5ccc(F)cc5C(F)(F)F)OC[C@](C)([C@@H]34)N(C(=O)OC(C)(C)C)C2)C2COC(=O)OCC21 (stereo partly drawn),2.93
17,COCCOC(=O)N1C(=O)[C@@]2(c3cc(C#CCNC(N)=O)ccc31)[C@H](C(=O)N1CCCCCCC1)[C@H]1C(=O)O[C@H](c3ccccc3)[C@H](c3ccccc3)N1[C@@H]2c1ccc(O)cc1,0.654
18,Cc1ccc(C(C)CC(O)C2C=CC3C(=O)N(c4ccccc4)C(=O)C3N2Nc2ccc(C(C)C)cc2)o1 (stereo not drawn),1.33
19,CC=CC(O)C1C=CC2C(=O)N(C)C(=O)C2N1Nc1ccc([N+](=O)[O-])cc1[N+](=O)[O-] (stereo not drawn),1.08
20,O=C(O)[C@]1(Cc2ccccc2)N=C(c2ccc(OCCCO)cc2)O[C@@H]1c1ccccc1,0.689
21,[N-]=[N+]=NCc1ccccc1[C@H]1OC(c2ccc(OCCCO)cc2)=N[C@@]1(CCS(=O)(=O)c1ccccc1)C(N)=O,3.31
22,Cc1c(NC(=O)/C(C#N)=C/C=C/c2ccc(N(C)C)cc2)c(=O)n(-c2ccccc2)n1C,2.54
23,COc1ccc([Si](C)(C)[C@@H]2[C@@H](CCO)O[C@]3(C(=O)N(Cc4cccc(N5C(=O)c6cccc7cccc5c67)c4)c4ccccc43)[C@H]2C)cc1,1.17
24,COc1c(C)cc(-c2cc3c(c(Cc4ccccc4)n2)[Si](C(C)C)(C(C)C)OC3)cc1C,0.0246
25,CON(C)C(=O)C=C1C[C@@H](c2cccc(Cl)c2)O[C@@H](c2cccc(Cl)c2)O1,0.339
26,COc1ccc(NN2C(C(O)c3ccccn3)C=CC3C(=O)N(C4CCCCC4)C(=O)C32)cc1 (stereo not drawn),2.24
27,CC(=O)n1cc(C(O)C2C=CC3C(=O)N(c4ccccc4)C(=O)C3N2Nc2ccccc2)c2ccccc21 (stereo not drawn),1.08

# Assay: compound binding in COS7 lysate, probe aLAP1, primary screen, cell lysate, small-molecule microarray (AID 1124);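 further: lysate comes from COS7 cells expressing LAP1 and is applied at 0.3 µg/mL; score merges spot fluorescence near 667 nm with signal-to-noise over triplicate slides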
# Conditions: probe aLAP1, fluorescence, higher = more signal
row,SMILES,composite z-score
1,O=C1C2C=CC(C(O)c3cc(C(F)(F)F)cc(C(F)(F)F)c3)N(Nc3ccc([N+](=O)[O-])cc3)C2C(=O)N1c1ccccc1 (stereo not drawn),-0.0967
2,COCCOC(=O)N1C(=O)[C@@]2(c3cc(C#CC4(O)CCCCCC4)ccc31)[C@H](C(=O)N1CCCCCCC1)[C@H]1C(=O)O[C@H](c3ccccc3)[C@H](c3ccccc3)N1[C@@H]2c1ccc(OCCO)cc1,1.35
3,CC(C)CNC(=O)[C@@H]1c2ccccc2C(=O)N(Cc2cc(F)cc(C(F)(F)F)c2)[C@H]1c1ccc(CO)cc1,0.333
4,CCOC(=O)[C@H]1C/C=C/C[C@H](C(=O)OCC)C(=O)O[C@H]2[C@@H](OC)O[C@H](CO)[C@@H](OC(=O)CCc3ccccc3)[C@@H]2OC1=O,0.715
5,C=CC[C@@]1(C(=O)O)N=C(c2ccc(OCCCO)cc2)O[C@@H]1c1ccccc1,0.724
6,CCOC(=O)[C@@H]1[C@@H]2C(=O)N(CC)C(=O)[C@@H]2C[C@@H]1Sc1ccccc1,0.68
7,CC(C)CN1C(=O)[C@@]2(c3ccc([N+](=O)[O-])cc3)CC(=O)N(CC34CC5CC(CC(C5)C3)C4)[C@@H]2c2ccc(CO)cc21,-0.0349
8,C=CC[C@@]1(C(=O)N2CCCCC2)N=C(c2ccc(OCCCO)cc2)O[C@@H]1c1ccccc1,1.07
9,C=CCOC(=O)[C@H]1[C@@H]2C(=O)O[C@@H](c3ccccc3)[C@@H](c3ccccc3)N2[C@@H](c2ccc(OCCOC(=O)[C@H]3C[C@H]4C(=O)N[C@@H](Cc5ccccc5)C(=O)N4[C@H]3c3ccc(O)cc3)cc2)[C@]12C(=O)Nc1ccc(I)cc12,0.428
10,C=CC[C@@]12N=C(c3ccc(OCCCO)cc3)O[C@@H]1c1ccccc1N(CCS(=O)(=O)c1ccccc1)C2=O,0.551
11,CC(C)N1CC=CC23O[C@@H]4C=CCCOC(=O)C4[C@H]2C(=O)N(CCO)[C@@H]3C1=O (stereo partly drawn),0.199
12,CCOC(=O)C[C@H]1[C@H](OC(=O)c2ccc(-c3ccccc3)cc2)[C@@H](NC(=O)C2CCCCC2)c2cc(OCCCO)ccc2N1C(=O)c1ccccc1,0.0846
13,C=CCN1Cc2ccccc2C[C@@]2(N=C(c3ccc(OCCCO)cc3)O[C@H]2c2ccccc2)C1=O,0.326
14,O=C1O[C@H](c2ccccc2)[C@H](c2ccccc2)N2[C@H]1[C@@H](C(=O)O)[C@]1(C(=O)Nc3ccccc31)[C@H]2c1ccc(O)cc1,1.01
15,CN(C)CCCNC(=O)[C@@]1(C)c2ccccc2C(=O)N(Cc2cc(C(F)(F)F)cc(C(F)(F)F)c2)[C@H]1c1ccc(CO)cc1,0.0017
16,CCOC(=O)C[C@H]1[C@H](OC(=O)c2ccc(C(=O)c3ccccc3)cc2)[C@@H](NC(=O)c2ccc3ccccc3c2)c2cc(OCCCO)ccc2N1C(=O)c1ccccc1,0.8
17,Cc1c(NC(=O)/C(C#N)=C/C=C/c2ccccc2[N+](=O)[O-])c(=O)n(-c2ccccc2)n1C,1.04
18,C=CC[C@]12N=C(c3ccc(OCCCO)cc3)O[C@H]1c1ccccc1N(C)C2=O,1.14

row,SMILES,composite z-score
1,CC(C)CCC[C@@H](C)[C@H]1CC[C@@]2(C)C3=C(CC[C@]12C)[C@@]1(C)CC[C@H](OC(=O)c2ccc(Br)cc2)C(C)(C)C1CC3 (stereo partly drawn),0.432
2,Cc1ccc(F)cc1S(=O)(=O)N[C@@H]1CCN(Cc2ccc(Oc3ccccc3)cc2)C1,-0.305
3,COC(=O)[C@H](Cc1ccccc1)N1CC(/C=C/C2CC2)=C[C@@H]1[C@@H](O)Cc1ccccc1,1.66
4,CCN(CC)c1ccc(N2CC=CC34O[C@@H]5/C=C\CCC(C)OC(=O)C5[C@H]3C(=O)N(CCO)[C@@H]4C2=O)cc1 (stereo partly drawn),0.711
5,Cc1ccc(S[C@]2(C(=O)NC3CC3)CC(=O)N(Cc3ccccc3Cl)[C@@H]2c2ccc(CO)cc2I)cc1,0.944
6,C[C@]1(C(=O)NCCN2CCOCC2)c2ccccc2C(=O)N(Cc2ccc(OC(F)(F)F)cc2)[C@H]1c1ccc(CO)cc1,0.345
7,C[C@H]1C2=C3C(CC[C@H]4C(OCc5ccc(F)cc5C(F)(F)F)OC[C@](C)([C@@H]34)N(C(=O)OC(C)(C)C)C2)C2COC(=O)OCC21 (stereo partly drawn),0.399
8,COCCOC(=O)N1C(=O)[C@@]2(c3cc(C#CCNC(N)=O)ccc31)[C@H](C(=O)N1CCCCCCC1)[C@H]1C(=O)O[C@H](c3ccccc3)[C@H](c3ccccc3)N1[C@@H]2c1ccc(O)cc1,0.285
9,Cc1ccc(C(C)CC(O)C2C=CC3C(=O)N(c4ccccc4)C(=O)C3N2Nc2ccc(C(C)C)cc2)o1 (stereo not drawn),0.835
10,CC=CC(O)C1C=CC2C(=O)N(C)C(=O)C2N1Nc1ccc([N+](=O)[O-])cc1[N+](=O)[O-] (stereo not drawn),0.146
11,O=C(O)[C@]1(Cc2ccccc2)N=C(c2ccc(OCCCO)cc2)O[C@@H]1c1ccccc1,-0.278
12,[N-]=[N+]=NCc1ccccc1[C@H]1OC(c2ccc(OCCCO)cc2)=N[C@@]1(CCS(=O)(=O)c1ccccc1)C(N)=O,1.71
13,Cc1c(NC(=O)/C(C#N)=C/C=C/c2ccc(N(C)C)cc2)c(=O)n(-c2ccccc2)n1C,-0.154
14,COc1ccc([Si](C)(C)[C@@H]2[C@@H](CCO)O[C@]3(C(=O)N(Cc4cccc(N5C(=O)c6cccc7cccc5c67)c4)c4ccccc43)[C@H]2C)cc1,-0.179
15,COc1c(C)cc(-c2cc3c(c(Cc4ccccc4)n2)[Si](C(C)C)(C(C)C)OC3)cc1C,-0.269
16,CON(C)C(=O)C=C1C[C@@H](c2cccc(Cl)c2)O[C@@H](c2cccc(Cl)c2)O1,0.166
17,COc1ccc(NN2C(C(O)c3ccccn3)C=CC3C(=O)N(C4CCCCC4)C(=O)C32)cc1 (stereo not drawn),0.969
18,CC(=O)n1cc(C(O)C2C=CC3C(=O)N(c4ccccc4)C(=O)C3N2Nc2ccccc2)c2ccccc21 (stereo not drawn),0.697
